Source: PMC5540273 (PLoS ONE, 2017)

Columns and labels:
Settings in all cases: concentration: 1 μM, replicates: in singlicate; n = 1
[1] = system: MARK4
[2] = system: MAST1
[3] = system: T1, MEK1
T1 construct: gene MAP2K1

[4] = system: T2, MEK2
T2 construct: gene MAP2K2

[5] = system: T3, MEK3
T3 construct: gene MAP2K3

[6] = system: T4, MEK4
T4 construct: gene MAP2K4

[7] = system: T5, MEK5
T5 construct: gene MAP2K5

[8] = system: T6, MEK6
T6 construct: gene MAP2K6

[9] = system: MELK
[10] = system: MERTK
[11] = system: MET
[12] = system: T7, MINK
T7 construct: gene MINK1

[13] = system: MKK7
[14] = system: MKNK1
[15] = system: MKNK2
[16] = system: T8, MLCK
T8 construct: gene MYLK3

[17] = system: T9, MLK1
T9 construct: gene MAP3K9

[18] = system: MLK2
[19] = system: MLK3
[20] = system: MRCKA
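Also: KINOMEscan kinase panel screen.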

Compound | %Inh [1] [%] | %Inh [2] [%] | %Inh [3] [%] | %Inh [4] [%] | %Inh [5] [%] | %Inh [6] [%] | %Inh [7] [%] | %Inh [8] [%] | %Inh [9] [%] | %Inh [10] [%] | %Inh [11] [%] | %Inh [12] [%] | %Inh [13] [%] | %Inh [14] [%] | %Inh [15] [%] | %Inh [16] [%] | %Inh [17] [%] | %Inh [18] [%] | %Inh [19] [%] | %Inh [20] [%]
Cc1nn2c(=O)cc(N3CCOCC3)nc2n1Cc1cccc(Cl)c1Cl [GSK2342769] | 0 | 2 | 0 | 0 | 0 | 31 | 0 | 0 | 8 | 10 | 1 | 0 | 0 | 0 | 4 | 7 | 0 | 0 | 0 | 10
Cn1c(=O)c(F)c(Nc2ccc(I)cc2F)c2c(=O)n(OC[C@H](O)CO)cnc21 | 33 | 37 | 99.6 | 99.1 | 0 | 0 | 0 | 0 | 13 | 5 | 12 | 0 | 0 | 4 | 0 | 0 | 19 | 25 | 9 | 20
O=C1NC(=O)C(c2ccccc2)=C1Nc1cccc(O)c1 [SB-390534] | 0 | 33 | 16 | 14 | 10 | 12 | 29 | 0 | 4 | 9 | 0 | 22 | 0 | 0 | 21 | 0 | 0 | 0 | 6 | 0
CC(C)(C)c1ccc(C(=O)Nc2cn3cc(-c4ccccc4)ccc3n2)cc1 | 0 | 0 | 0 | 45 | 25 | 0 | 75 | 0 | 0 | 0 | 0 | 36 | 0 | 0 | 13 | 14 | 0 | 0 | 0 | 0
CCC(=O)c1c(-c2ccccc2)c2cc(Cl)ccc2c(=O)n1Cc1cc(S(C)(=O)=O)n(CCC(C)(C)O)n1 | 0 | 0 | 11 | 19 | 23 | 40 | 0 | 8 | 16 | 13 | 0 | 0 | 0 | 0 | 0 | 7 | 3 | 0 | 24 | 0
C[C@@H]1CC[C@H](C(=O)NC2CCCCC2)CN1c1cc(-c2ccc3c(N)n[nH]c3c2)nc(N)n1 [GSK2291363] | 11 | 0 | 0 | 0 | 18 | 27 | 35 | 9 | 26 | 33 | 0 | 12 | 0 | 12 | 18 | 0 | 4 | 0 | 32 | 15
Nc1ncnc2c1ncn2-c1cccc(F)c1 [SKF-97560] | 0 | 19 | 34 | 31 | 43 | 22 | 31 | 0 | 22 | 24 | 18 | 9 | 29 | 0 | 32 | 18 | 5 | 30 | 10 | 0
Nc1nc(-c2ccccc2F)c(-c2ccnc3ccccc23)s1 [GW560459] | 0 | 0 | 0 | 0 | 0 | 40 | 50 | 5 | 0 | 0 | 0 | 81 | 15 | 12 | 0 | 0 | 0 | 0 | 5 | 15
COc1cccc(C2=C(N(C)c3ccccc3)C(=O)NC2=O)c1 [SB-334865] | 1 | 0 | 0 | 0 | 0 | 4 | 6 | 0 | 0 | 18 | 0 | 11 | 0 | 3 | 0 | 0 | 0 | 0 | 12 | 0
CCS(=O)(=O)c1ccc(OC)c(Nc2ncc(-c3ccc(F)cc3)o2)c1.Cl [GW591947] | 0 | 0 | 0 | 0 | 0 | 6 | 18 | 0 | 0 | 28 | 0 | 0 | 0 | 0 | 0 | 0 | 0 | 0 | 6 | 10
